# Assay outcomes from PubChem BioAssay.
# This is a sample that favours compounds with a hit; in the whole collection about 15% have one here.
# ELG1 repair inh: inhibitors of ELG1-dependent DNA repair in HEK293T cells; HEK293T ELG1-luciferase reporter, luminescence, 16 h; DNA damage induced by 5-fluorouridine; Potency, µM (doses to about 46.1 µM), for inactives: at the highest dose activity change, negative = inhibition, usual class: inhibitors; 330,000 compounds, 2.3% hits; AID 504467; further: nearly all actives have a fitted effect of over 55% in size
#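 Reporter activity after DNA damage by 5-fluorouridine is monitored. Compound-treated cells incubate 16 hr at 37 °C, then ONE-Glo is added for 30 min before luminescence reading.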
# 12-LOX inh: ALOX12 (human) lipoxygenase inhibition; purified 12hLO, xylenol orange hydroperoxide absorbance; Potency, µM (highest dose often 108 µM), for inactives: at the top dose activity change, negative = inhibition, hits mostly inhibitors; 580,000 compounds, 1.1% hits; AID 1671190
#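 Purified human 12hLO at 150 nM in 25 mM Hepes, 0.01% Triton X-100, pH 7.0, preincubated 15 min at room temperature with compound. Reaction started with 40 uM arachidonic acid, 30 min at room temperature. Hydroperoxide measured by Fe-xylenol orange, 573/405 nm absorbance ratio.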
# RORg inh: inhibitors of mouse ROR gamma transcriptional activity. Drosophila S2 Gal4-RORgamma UAS-luciferase reporter, 20 h. Potency, µM (top dose mostly 53.6 µM), inactives show at the highest dose activity change, negative = inhibition, usual class: inhibitors. 310,000 compounds, 5.4% hits. AID 2551; further: nearly all actives have a fitted effect of over 60% in size
# Target sequence (P51450 whole entry, looked up, the tested form may be a part): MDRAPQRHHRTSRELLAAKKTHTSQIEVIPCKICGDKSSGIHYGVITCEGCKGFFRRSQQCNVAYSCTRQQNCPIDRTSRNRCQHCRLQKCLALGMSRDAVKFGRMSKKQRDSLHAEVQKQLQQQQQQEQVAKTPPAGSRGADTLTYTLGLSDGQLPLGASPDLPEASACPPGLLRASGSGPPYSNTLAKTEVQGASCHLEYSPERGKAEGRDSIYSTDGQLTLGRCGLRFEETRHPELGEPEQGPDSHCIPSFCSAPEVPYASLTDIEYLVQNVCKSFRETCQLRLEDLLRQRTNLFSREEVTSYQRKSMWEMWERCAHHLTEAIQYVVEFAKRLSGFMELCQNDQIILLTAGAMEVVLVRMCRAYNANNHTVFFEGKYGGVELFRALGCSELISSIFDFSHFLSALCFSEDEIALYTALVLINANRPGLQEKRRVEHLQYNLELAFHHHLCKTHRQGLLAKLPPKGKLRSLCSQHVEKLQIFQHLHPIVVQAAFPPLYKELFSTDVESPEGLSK
#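 Compounds are pin-transferred onto Drosophila Schneider cells expressing a copper-inducible Gal4–ROR gamma transactivation domain fusion. After 1 hr, copper sulfate is added to 700 uM final; luciferase is read 20 hr later.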
# VP16 counter: Gal4-VP16 reporter inhibition counter-screen | Drosophila S2 Gal4-VP16 UAS-luciferase, luminescence, 20 h | Potency, µM (series often up to 53.6 µM), without a hit: top-dose activity, negative = inhibition, most hits filed as inhibitors | 310,000 compounds, 3.5% hits;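 further: Gal4-VP16 expression switched on by copper sulfate through the metallothionein promoter; nearly all actives have a fitted effect of over 50% in size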
# DT40 TDP1 no CPT: qHTS for Inhibitors of human tyrosyl-DNA phosphodiesterase 1 (TDP1): qHTS in cells in absence of CPT | DT40 Tdp1-/- hTDP1 cells, no CPT, ATP luminescence, 48 h | Potency, µM (highest dose often 46.2 µM), for inactives: at the top dose activity change, negative = growth inhibition, actives largely listed as inhibitors | 420,000 compounds, 15% hits | AID 686978, 2013; further: nearly all actives have a fitted effect of over 55% in size
#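 Chicken DT40 Tdp1-/- cells stably complemented with human TDP1 were seeded at 400 cells/well with DMSO in place of 20 nM camptothecin. After compound pinning, cells grew at least 48 hr at 37 °C; viability read by CellTiter-Glo luminescence.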
# DT40 TDP1 CPT: DT40-hTDP1 cell growth loss with CPT; Potency, µM (top dose mostly 46.2 µM), without a hit: at the top dose activity change, negative = growth inhibition, usual class: inhibitors; AID 686979; 420,000 compounds, 12% hits; chicken DT40 Tdp1-/-;hTDP1 cells + 20 nM CPT, ATP luminescence, 48 h; further: nearly all actives have a fitted effect of over 55% in size
#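 Chicken DT40 Tdp1-/- cells complemented with human TDP1, 400 cells/well, exposed to compounds plus 20 nM camptothecin for at least 48 h at 37 C; viability read as ATP content by CellTiter-Glo luminescence.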
# * hit, by the source's call; ? = inconclusive; . = no result given; [ ] = remark or other dose. The call rests on the fitted dose curve; in most records, active means well fitted curve in the direction sought with a large enough effect; inconclusive means small, poorly fitted or top-dose-only effect, or another doubt; inactive means no such curve, though single readings can be large; an effect the other way counts as inactive or inconclusive. On the % scale 0 is the no-effect control and ±100 the full control effect; potency means the concentration at half of the fitted maximal effect.
SMILES,ELG1 repair inh,12-LOX inh,RORg inh,VP16 counter,DT40 TDP1 no CPT,DT40 TDP1 CPT
COc1cc(/C=N/NC(=S)Nc2cccc(C(=O)O)c2)cc(OC)c1OC,14%,?,?,?,-5%,8%
CSc1cccc(NC(=O)CN(c2cccc(C)c2)S(C)(=O)=O)c1,-6%,0%,32%,4%,?,18µM*
COCCOc1cccc(N)c1,.,4%,.,.,.,.
CCOC(=O)c1sc(NC(=O)c2cccs2)cc1C,?,0%,?,1%,?,?
Cc1cc(C)n(CCC(=O)N/N=C/c2cccc([N+](=O)[O-])c2)n1,-7%,212%,3%,5%,-27%,0%
N#CCC(=O)Nc1ccc(C(=O)OCC(=O)N2CCN(c3ccccc3)CC2)cc1,.,-1%,.,.,.,.
O=C(c1ccccc1C(=O)N1CCN(c2ccccc2F)CC1)N1CCN(c2ccccc2F)CC1,?,-5%,13%,1%,?,18µM*
Cc1cccc(C(=O)N2CCN(CCNC(=O)C(=O)Nc3ccccc3)CC2)c1,.,1%,.,.,.,.
Cc1occc1C(=O)n1nnc2ccccc21,.,-12%,?,?,21µM*,?
CC(O)CN1C(=O)C(CC(=O)Nc2ccc(Cl)cc2)SC1=Nc1ccccc1 (centres undefined),-5%,.,15%,0%,26µM*,?
C=CCN1C(=O)/C(=C2/Sc3ccc(OC)cc3N2C)SC1=Nc1ccccc1,8%,0%,20%,-2%,?,8.2µM*
Cc1cc(C)nc(Nc2n[nH]c(COc3ccc4ccccc4c3)n2)n1,-8%,16%,-19%,-9%,-19%,-11%
COc1ccc(OC)c(C(=O)N/N=C/c2ccccn2)c1,3%,31%,27%,1%,6%,6%
Oc1ccccc1-c1cnc2cccnn12,.,-16%,.,.,?,16µM*
COc1ccc(CN(C(=O)c2cc3ccccc3s2)C2CC2)cc1,.,-5%,.,.,.,.
O=C(NC1CCCC1)C(c1ccco1)N(C(=O)c1ccco1)c1ccccc1 (centres undefined),0%,-13%,19%,-18%,15µM*,2%
COc1ccc(-c2csc(NC(=O)C3=COCCO3)n2)cc1OC,?,-5%,.,.,?,?
C/C(=N\Nc1nc(C)cc(-c2ccccc2)n1)c1ccc(C)o1,?,0%,5µM*,10µM*,4.6µM*,?
c1ccc(Nc2nc(CSc3nnc4n3CCCCC4)cs2)cc1,.,-19%,.,.,.,.
CCc1cc(=O)n2[nH]c(C)c(-c3ccc(OC)cc3)c2n1,1%,-9%,9%,-6%,-30%,-7%
COc1ccccc1N1CCN(C(=O)c2cn(Cc3ccccc3)nc2-c2cccnc2)CC1,-24%,7%,.,.,-15%,?
NC(N)=NC(N)=Nc1ccc(O)cc1,0%,14%,1%,-10%,2%,12%
CN(C)c1ccc(Nc2ncnc3ccc(Br)cc23)cc1,8.2µM*,-11%,24%[1.91 µM],28%,?,?
CCOc1ccc(OCC)c(Nc2cc(C)nc3ncnn23)c1,?,84%,-32%,-5%,-12%,1%
Cc1cc(C)cc(NC(=O)CCc2c(C)nn(-c3ccc(N4CCCC4)nn3)c2C)c1,.,1%,.,.,26µM*,21µM*
SMILES,ELG1 repair inh,12-LOX inh,RORg inh,VP16 counter,DT40 TDP1 no CPT,DT40 TDP1 CPT
CCn1c(C)c(C)c2cc(C(=O)NCCc3cc(OC)c(OC)c(OC)c3)ccc21,.,-25%,.,.,3.7µM*,4.1µM*
CCN1CCN(C(=O)c2cc(COc3ccc4ncccc4c3)on2)CC1,?,5%,-44%,?,10µM*,16µM*
CCOC(=O)N1CCC(NC(=O)c2cnn(-c3ccc(C)cc3)c2-n2cccc2)CC1,.,-15%,.,.,26µM*,?
CCCOc1ccc(F)cc1-c1cc(C(=O)Nc2cc(OC)ccc2OC)[nH]n1,.,-8%,.,.,-11%,-21%
COC(=O)CN(CC(=O)NC(=O)NCC(F)(F)F)Cc1ccccc1,.,-33%,.,.,.,.
Cc1cc(C(=O)NNC(=O)CCCOc2ccccc2)c(C)o1,26%,3%,.,.,1%,8%
Cc1ccc(-c2cc(C(=O)N3CCC(Cc4nncn4C(C)C)CC3)c3ccccc3n2)cc1C,.,18%,.,.,.,.
CCOc1ccc(NC(=O)CSc2nnc(C)n2C2CC2)cc1S(=O)(=O)N1CCCC1,?,8%,.,.,3%,-16%
Nc1cccc(CCc2nc3cc4ccccc4cc3[nH]2)c1,?,-12%,?,21%,4.1µM*,3.3µM*
O=C(Cn1cnc2onc(-c3ccc(F)cc3)c2c1=O)Nc1ccc(F)c(Cl)c1,.,-14%,.,.,?,9.2µM*
CCCCCCOc1ccc(CNc2cccc3ccccc23)cc1,.,4.5µM*,.,.,.,.
Cc1ccc(C(=O)NC(=S)N(C)C2CCCCC2)cc1Br,14%,?,0.22µM*,0.5µM*,.,.
COc1cccc(-c2ccc(=O)n(CC(=O)NCCc3ccc(OC)c(OC)c3)n2)c1,.,24%,.,.,.,.
CCCC(=O)OCCNc1cc(Sc2nc3ccccc3[nH]2)c2nonc2c1[N+](=O)[O-],?,?,2.8µM*,3.2µM*,3.3µM*,2.3µM*
c1ccc(Cn2cc(CN3CCCC3)c(-c3ccc4c(c3)OCO4)n2)cc1,.,18%,.,.,.,.
CCOC(=O)C1(C)C(C(=O)OC)=C(c2ccc(OC)cc2)c2ccccc2N1C(=O)OC (centres undefined),?,?,27%,-10%,13µM*,21µM*
COc1ccccc1-c1cc(NC(C)=O)c2ncc(-c3cccc(C(C)=O)c3)n2c1,.,?,.,.,15µM*,23µM*
CCc1ccc(NC(=O)CSC2=Nc3ccccc3C3=NC(CC(=O)NCc4cccs4)C(=O)N23)cc1 (centres undefined),.,-26%,.,.,4.6µM*,7.3µM*
O=C(Nc1ccccn1)c1cc(-c2ccco2)nc2ccccc12,.,40µM*,.,.,.,.
C=CCSc1n[nH]c(-c2ccc(OCCC)cc2)n1,?,5%,10µM*,?,16µM*,29µM*
